# Screens as filed in PubChem BioAssay.
# MRP-1 activ: H69AR viability gain despite doxorubicin, primary screen, MRP-1 activator project, H69AR cells, CellTiter-Glo; 0.61% of 140,000 active; viability increase, % at 10 µM; viability rescue;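 active = viability gain under doxorubicin at or above a set limit, the compound median plus 3 SD, cut at about 4.7% in these data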;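 also: MRP-1 overexpressing cells given doxorubicin 25 µM after compound pretreatment; 18-22 h compound pretreatment then 72 h with doxorubicin before readout; 0% = doxorubicin-only wells and 100% = vehicle-treated cells without doxorubicin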
# MRP resist rev: reversal of MRP1-mediated doxorubicin resistance, primary screen, H69AR cells, doxorubicin co-treatment | H69AR cells + 2 uM doxorubicin, CellTiter-Glo, 72 h | differential viability (reversal), % at 10 µM | 0.04% of 85,000 active | AID 602, 2007;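 active = viability drop by adding the cancer drug above about 55%, with treated viability meeting a 40% cutoff, limit read from the data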;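 also: viability without doxorubicin minus viability with 2 µM doxorubicin for each compound; larger differential means the compound sensitizes cells more to doxorubicin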
# * = called active by the depositor; . = no result given. Hits are enriched below; roughly 0.65% of the tested compounds scored in any of these assays.
SMILES,MRP-1 activ,MRP resist rev
Cc1ccnc(NC(=O)COc2c(C)cc(C)cc2[N+](=O)[O-])c1,-1,.
O=C(NCc1ccccc1)c1cccc(COc2ccc(Cl)cc2)c1,-1,.
COc1ccc(/C=C/C(=O)NCc2cn(C)nc2C)cc1COc1ccc(Cl)cc1Br,3,.
COc1ccc(C(C)NC(=O)C2C(=O)NC3(C)CC2c2ccccc2O3)cc1 (stereo not given),-3,11
CC(/C=C1\SC(=O)N(CCCC(=O)O)C1=O)=C\c1ccccc1,-3,.
Cc1ccc(C)c(/C(O)=C2\C(=O)C(=O)N(CCCn3ccnc3)C2c2ccncc2)c1 (stereo not given),7.3*,-19
CN(C)c1cccc(C(=O)OCC(=O)Nc2nccs2)c1,0,.
O=C(NC(=S)Nc1nc(-c2ccccc2)cs1)c1cncc(Br)c1,6.8*,.
O=C(COC(=O)COc1ccc(Cl)cc1Cl)Nc1cccnc1Cl,-2,.
Cc1n[nH]c(C)c1S(=O)(=O)N1CCCC(C(=O)NCc2ccccc2Cl)C1 (stereo not given),-3,3
COc1cc(OC)cc(-c2nnc(SCC(=O)Nc3cc(C)on3)o2)c1,.,64*
COC(=O)c1c(-c2ccccc2)csc1NC(=O)c1c(-c2ccccc2)noc1C,2,.
COc1ccc(OC)c(Nc2nc3nonc3nc2N2CCCC(C)C2)c1 (stereo not given),-2,.
Cc1c(C)n(C)c2ccc(C(=O)NCc3cccs3)cc12,5.5*,25
Cc1cc(NC(=O)CSc2nnc(-c3ccoc3C)o2)no1,-2,0
Cc1ccc(-c2c[n+](CC(=O)Nc3cc(=O)n(C)c(=O)n3C)c3n2CCC3)cc1,0,.
Cc1ccnc(NC(=O)COc2ccc3oc4c(c3c2)CCCC4)c1,5.2*,.
CSc1nc2c(ccc3ccccc32)o1,4.9*,5
Cc1c(C(N)=O)sc(N)c1C(=O)OC(C)C,-2,-4
Cc1nn(Cc2c(F)c(F)c(F)c(F)c2F)c(C)c1NC(=O)c1ccc(COc2ccc(F)cc2)o1,6.7*,.
COc1ccc(OC)c2[nH]c(=O)c(CCNC(=O)C(C)C)cc12,2,-6
O=C(CSc1ccc(Cl)cc1)Nc1cc(-c2nc3ncccc3o2)ccc1Cl,2,.
O=C(COc1ccc(Cl)cc1)NCc1nnc(SCC(=O)NCc2ccc3c(c2)OCO3)o1,5.8*,8
O=C1CC(N2CCCCC2)C(=O)N1c1ccccc1 (stereo not given),0,-1
CN=C1S/C(=C\c2ccc(N3CCOCC3)cc2C)C(=O)N1C,-2,.
SMILES,MRP-1 activ,MRP resist rev
CCOC(=O)c1c(-c2ccc(C)o2)csc1NC(=O)CSc1ncn[nH]1,6.8*,3
O=C(Cn1c(=O)oc2cc(S(=O)(=O)N3CCCCCC3)ccc21)NC1CCCCC1,-3,11
Cc1nc(NC(=S)NC(=O)c2ccccc2)sc1C(=O)N(C)C,7.7*,.
COc1ccccc1-c1csc(NC(=O)c2cc(-c3cccs3)nc3ccccc23)n1,2,.
CNC[C@H](O)c1ccc(O)c(O)c1,7.1*,.
Cc1cc(C)c2nc(/N=C(\N)NC(=O)Nc3ccccc3)nc(C)c2c1,-4,.
CCOC(=O)c1c(-c2ccc(C)o2)csc1NC(=O)CN1CCOCC1,-1,10
O=C(/C=C/c1ccc([N+](=O)[O-])cc1)N1CCN(c2ccccc2F)CC1,35*,.
Fc1cccc(-c2cc3nc(-c4ccccc4)cc(N4CCC5(CC4)OCCO5)n3n2)c1,6.1*,12
O=C(N/C(=C\c1ccccc1)C(=O)N1CCN(CCO)CC1)c1ccccc1,-1,.
N#Cc1nc(-c2ccccc2F)oc1NC1CCCCC1,-2,8
COc1ccccc1NS(=O)(=O)c1cc(NC(=O)/C=C/c2cccs2)ccc1N1CCOCC1,6.0*,.
Cc1cc(C)c(N=Cc2c(O)n(-c3nccs3)c(=O)c3ccccc23)c(C)c1,7.5*,.
COC(=O)Nc1ccc(S(=O)(=O)Nc2ccc(O)cc2)cc1,-3,60*
CC(C)OC(=O)CSc1nnc2n1C(C)(C)Cc1ccccc1-2,181*,.
O=S(=O)(NNc1ccc(Cl)nn1)c1ccc(F)cc1,2,.
Cc1ccc(N2CCn3c2nc2c3c(=O)n(CCc3ccccc3)c(=O)n2C)cc1,.,-14
CC(CCc1ccccc1)NC(=O)CN1CCN(Cc2ccccc2)C1=O (stereo not given),-2,6
O=C(CSc1ccccc1)Nc1nnc(COc2ccc(Cl)cc2)s1,7.1*,.
O=C1c2cccc(OCc3ccc(F)cc3)c2CCN1Cc1ccc(F)cc1,5.6*,.
O=c1cc(-c2ccccc2Cl)oc2ccc([N+](=O)[O-])c(O)c12,0,.
CN(N=Nc1ccc([N+](=O)[O-])cc1)c1ccccc1,2,.
Cc1nn(Cc2c(F)c(F)c(F)c(F)c2F)c(C)c1NC(=O)c1ccc(COc2ccccc2Cl)o1,2,.
O=C(N=Nc1c(O)[nH]c2ccc(Cl)cc12)c1cc(-c2cccs2)nc2ccccc12,-4,.
O=C(Cn1cnc2ccccc21)N/N=C/c1ccccc1[N+](=O)[O-],-1,.
SMILES,MRP-1 activ,MRP resist rev
Cc1nnc(NC(=O)COc2ccccc2)s1,5.1*,1
Oc1c(C=C2N=c3ccccc3=N2)sc(=S)n1C1CCCC1,-4,.
O=C(Nc1ccccc1Oc1ccccc1)c1ccccc1F,-1,.
C=CCNC(=O)NC(=O)COC(=O)/C(C#N)=C/c1cc(C)n(CCC(C)C)c1C,0,2
CCC(C)c1ccc(O)c(NC(=O)c2ncn[nH]2)c1 (stereo not given),5.3*,10
Cc1nc(/N=C(\N)Nc2ccccc2)nc2ccccc12,-4,-16
COc1ccc(CCC(=O)Nc2ccccc2C(F)(F)F)cc1,0,.
COc1ccc(OC)c(-c2cc(C(=O)Nc3sc4c(c3C#N)CCC(C)C4)c3ccccc3n2)c1 (stereo not given),-2,.
Oc1ccc(C2Nc3cccc4cccc(c34)N2)c(O)c1,-1,-18
O=C(COC(=O)C12CC3CC(CC(C3)C1)C2)Nc1ccc([N+](=O)[O-])cc1Cl,-1,.
O=C(COC(=O)CCC1CCCC1)Nc1ccc(Cl)cc1F,0,.
O=C1/C(=C\c2ccco2)SC(=S)N1c1ccc(O)cc1,5.2*,.
Cc1nn(Cc2ccccc2Cl)c2sc(C(=O)NC(C)(C)C)cc12,0,-3
CNc1sc(C(=O)c2ccccc2F)c(N)c1-c1nc2ccccc2s1,6.8*,-2
Brc1cc2c(cc1COc1ccc(-c3nn[nH]n3)cc1)OCO2,5.0*,-31
Fc1ccc(N2CCN(c3ncnc4c3nnn4Cc3ccccc3Cl)CC2)cc1,5.0*,-1
Cc1c(OCC(=O)OC(C)(C)C)ccc2c3c(c(=O)oc12)CCC3,5.1*,-10
CCOC(=O)c1c(C2COc3ccccc3O2)csc1NC(=O)c1ccco1 (stereo not given),-2,-17
CCN=C1S/C(=C\c2sccc2C)C(=O)N1CC,1,.
O=C(Nc1ccccc1N1CCN(C(=O)c2ccc(Cl)cc2)CC1)c1ccc(Br)cc1,-2,4
COc1ccccc1-c1nnc(N(C)C(=O)C2CCCO2)s1 (stereo not given),-1,15
CCN(CC)CC(O)COc1ccc2c(c1)OCO2 (stereo not given),-1,-3
CCN(CC)c1cnn(C/C(=N\OC)c2ccc(Cl)cc2)c(=O)c1Br,-2,2
CNC(=O)CSc1nnc(COc2ccc(Cl)cc2)n1CCOC,9.8*,0
CC1=NN(C(N)=S)C(=O)C1N=Nc1ccc(C)cc1C (stereo not given),-2,.
Cc1sc2nc(-c3cccnc3)nc(Cl)c2c1-c1ccccc1,-2,.
C/C=C(\C)c1nnc(NC(=O)c2ccco2)s1,0,-7
